# Screening results as filed in PubChem.
# A selection: hits, their analogues and other compounds. The true share with any hit is near 1.1%.
# BAP1 block: human BAP1 deubiquitinase inhibition; Q92560; recombinant BAP1, Ub-AMC hydrolysis fluorescence kinetic; hits give low values; calls only at 20 µM; 72,000 compounds, 0.48% hits;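 active = activity remaining at or below 50% of control, provided the compound also passes the data quality filters; inactive = the rest, including low values that fail the filters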;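 also: 100% = DMSO wells rate and 0% = substrate alone blank rate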
# Cdc25B block: human M-phase inducer phosphatase 2 inhibition. P30305. recombinant Cdc25B, OMFP fluorescence Ex485/Em525. inhibition, %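 (compounds tested at 10 µM final in the well)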. 65,000 compounds, 0.1% hits. AID 368; in the data active = inhibition above about 50%
# Target sequence (P30305 whole entry, looked up): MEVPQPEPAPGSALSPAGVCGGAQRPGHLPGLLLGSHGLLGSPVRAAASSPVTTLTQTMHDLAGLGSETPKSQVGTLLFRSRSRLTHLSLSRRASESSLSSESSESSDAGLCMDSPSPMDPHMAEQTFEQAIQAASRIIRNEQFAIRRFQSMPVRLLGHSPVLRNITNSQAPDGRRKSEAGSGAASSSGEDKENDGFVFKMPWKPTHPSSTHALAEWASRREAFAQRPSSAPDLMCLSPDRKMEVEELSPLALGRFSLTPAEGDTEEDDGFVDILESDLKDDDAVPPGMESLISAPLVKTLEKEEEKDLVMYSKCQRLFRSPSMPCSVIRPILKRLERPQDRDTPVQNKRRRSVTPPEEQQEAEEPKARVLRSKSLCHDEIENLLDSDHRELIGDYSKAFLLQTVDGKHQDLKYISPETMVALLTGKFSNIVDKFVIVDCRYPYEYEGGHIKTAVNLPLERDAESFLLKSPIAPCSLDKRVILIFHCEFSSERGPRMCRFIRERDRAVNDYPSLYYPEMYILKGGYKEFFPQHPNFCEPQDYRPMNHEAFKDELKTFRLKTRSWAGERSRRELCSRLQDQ
# Hsp90 block: displaces geldanamycin probe from tumor Hsp90. P07900. NCI-N417 lysate Hsp90, Cy3B-geldanamycin FP displacement. inhibition, % at 30 µM. 64,000 compounds, 0.35% hits. AID 429;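 active = inhibition above 50%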;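 also: 0% = tracer plus lysate wells and 100% = tracer alone without lysate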
# HePTP inhibitor: blocks human HePTP tyrosine phosphatase; 110,000 compounds, 0.64% hits; P35236; recombinant HePTP phosphatase activity, OD absorbance; inhibition, % at 20 µM; in the data active = inhibition above about 50%; inconclusive = no clear call, values can overlap the other calls;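 also: plate controls were vehicle for no effect and reference inhibitor for full effect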
# DUSP1 inh: blocks human MKP-1 phosphatase activity; recombinant MKP-1, OMFP hydrolysis fluorescence; inhibition, %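 (compounds tested at a single concentration somewhere between 10 and 100 µM)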; 65,000 compounds, 0.15% hits;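 active = inhibition above about 50%, limit read from the data; inconclusive = inhibition over screen mean plus 3 SD, below that limit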;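 also: 0% = DMSO max control wells and 100% = wells with enzyme stopped by NaOH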
# BAP1 inh confirm: BAP1 (human) enzyme inhibition, confirmed; 310 compounds, 8% hits; purified BAP1, Ub-ethyl ester hydrolysis, HPLC; hits give low values; % of control activity, % at 20 µM; shares compounds with BAP1 block;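 active = percent of control activity at or below 60%; inconclusive = HPLC trace unusable from injection failure or solvent front hiding peaks; inactive = the rest, plus ubiquitin peak ratio over a set limit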
# The depositor's hits bear a star; i = inactive; u = inconclusive; x = not tested or not shown; + = active, no number.
SMILES,BAP1 block,Cdc25B block,Hsp90 block,HePTP inhibitor,DUSP1 inh,BAP1 inh confirm
COc1ccc(NC(=O)c2nc[nH]c2C(=O)Nc2ccccc2C)cc1,+,5,2,-3,28,156
CC1CCCN(S(=O)(=O)c2ccc(NC(=O)Cn3nnc(-c4ccccc4F)n3)cc2)C1 (stereo unspecified),+,4,2,-2,-19,26*
O=C1NC(=S)N(c2ccc(Cl)cc2)C(=O)/C1=C/c1ccc(N2CCOCC2)o1,x,x,x,-9,x,x
C=CCn1c(COc2cccc(C)c2)nnc1SCC(=O)NC(=O)NCc1ccco1,+,8,-2,7,18,137
CC(C)OC(=O)c1cccnc1SCc1cc(=O)n2ccccc2n1,+,-3,2,-5,-6,90
COc1ccc(-c2noc(-c3ccc(Cl)cc3)n2)cc1,+,5,1,8,9,77
CSCCC(/C(O)=C(\C#N)c1nc2ccccc2[nH]1)N1C(=O)c2ccccc2C1=O (stereo unspecified),+,3,-3,-3,20,114
Cc1ccc(NC(=O)N(C)Cc2ccccc2)cc1,i,x,x,x,x,x
O=C(NCc1ccco1)c1cc2n(n1)C(C(F)(F)F)CC(c1ccc(Br)cc1)N2 (stereo unspecified),+,5,-1,3,0,u
COc1ccc(N/C=C2/CCCCC2=O)cc1,i,-1,-3,4,4,x
COCCn1nnnc1C(C(C)C)N(Cc1cccnc1)Cc1cc2cc(OC)ccc2[nH]c1=O (stereo unspecified),+,3,0,5,5,114
C=CCn1cc(C(=O)NCc2ccco2)c(=O)c2cc(S(=O)(=O)N3CCCCCC3)ccc21,+,-5,-6,1,34,97
COc1cc(NC(=O)c2ccc(Cl)c([N+](=O)[O-])c2)c(Cl)cc1C(=O)O,i,x,x,x,x,x
CC(C)(C)n1nnnc1C(c1cccnc1)N1CCN(C(=O)c2ccco2)CC1 (stereo unspecified),i,-4,1,4,7,x
CCCSC1=N/C(=C\C=C\c2ccco2)C(=O)S1,+,3,-11,14,-8,86
COc1ccc(-c2nc(=S)c3c([nH]2)CCCC3)cc1,i,x,x,x,x,x
O=C(NCc1ccccn1)c1ccccc1Oc1ccccc1,x,x,x,-12,x,x
O=C(Nc1cccc(-c2nc3ccccc3[nH]2)c1)c1cccc(NC(=O)c2ccco2)c1,+,-2,-7,14,10,135
CCCCOC(=O)c1cccc(NC(=O)c2ccc(F)cc2)c1,i,x,x,x,x,x
COc1ccc2cc(C(c3nnnn3Cc3ccccc3)N3CCCCCC3)c(=O)[nH]c2c1 (stereo unspecified),+,10,-7,-2,8,50*
O=C(N/N=C/c1cccs1)c1cc(-c2ccc(Cl)cc2)n[nH]1,x,x,x,-5,x,x
CCOc1cc(C(=O)O)cc(Cl)c1OCC#N,+,4,-3,-1,18,104
O=C1c2ccccc2C(=Nc2ccc(Br)cc2)C1c1ccccc1 (stereo unspecified),i,x,x,x,x,x
CCN(CC)c1ccc(/C=N/NC(=O)CSc2nc3ccccc3[nH]2)c(O)c1,x,x,x,8,x,x
CCn1c(=NC(=O)c2ccc(N3C(=O)CCC3=O)cc2)sc2c(OC)ccc(OC)c21,+,1,-4,18,u,117
SMILES,BAP1 block,Cdc25B block,Hsp90 block,HePTP inhibitor,DUSP1 inh,BAP1 inh confirm
CC1(C)C(=O)N(Cc2ccc([N+](=O)[O-])cc2)c2ccccc2N1C(=O)c1ccc(F)cc1,x,x,x,-5,x,x
CCOC(=O)c1[nH]c(CSc2nnnn2-c2ccccc2C)c(C(=O)OCC)c1C,+,-14,-8,3,2,93
CCc1ccc(C(=O)CSC2=C(C#N)C(c3ccco3)C(C(C)=O)=C(C)N2)cc1 (stereo unspecified),i,-1,-6,7,8,x
COc1ccc(C2=NO[C@@H]3C(=O)N(c4ccc5c(c4)OCCO5)C(=O)[C@H]23)cc1OC,i,1,68*,8,-14,x
COc1cc(/C=C2\SC(=S)N(C)C2=O)ccc1OC(=O)c1ccc(Cl)cc1,x,x,x,-11,x,x
CCc1cc(C(=O)Cc2cnn(-c3ccccc3)c2)c(O)cc1O,+,-10,-1,2,9,129
CCCCCOC(=O)CSc1nc2c(c(=O)[nH]c(=O)n2C)n1CCc1ccccc1,+,32,0,x,3,96
COc1ccc(OC)c(C2CC(=O)N3CN(c4cccc(Cl)c4C)CSC3=C2C#N)c1 (stereo unspecified),+,-5,-3,-4,8,104
Cc1cccc(C2(c3cccc(C)c3)CC2C(=O)Nc2cc([N+](=O)[O-])ccc2O)c1 (stereo unspecified),x,x,x,-17,x,x
O=C(CCN1C(=O)/C(=C/c2cccs2)SC1=S)Nc1cccc(F)c1,x,x,x,4,x,x
CCCCn1c(NC(C)=O)c(C#N)c2nc3ccccc3nc21,i,6,-14,10,-4,x
CCn1cc(C(=O)NCc2ccco2)c(=O)c2cc(S(=O)(=O)N3CCCCCC3)ccc21,i,-11,2,-10,36,x
CCOC(=O)c1nnn(-c2nonc2N)c1CSc1ccc(C)cc1,i,-22,-3,-4,4,x
CSc1ccc(C2C(C#N)=C(N)Oc3c2ccc(=O)c2c(C)oc(C)c32)cc1 (stereo unspecified),+,37,-16,7,40,118
Cc1ccccc1OCC(=O)O/N=C(\N)Cc1cccc2ccccc12,x,x,x,-11,x,x
Cn1nc(-c2ccc(Cl)cc2)c2cc(C(=O)NC3CC3)sc21,+,-14,-4,1,2,155
CCOc1ccc(OCC)c(NC(=O)c2[nH]c(C)c(C(C)=O)c2C)c1,+,10,25,8,1,121
CCOC(=O)c1[nH]c(C)c(C(=O)Nc2cc(OC)ccc2OC)c1C,i,0,0,-16,1,x
Cc1cccc2cc(C(c3nnnn3C(C)(C)C)N3CCN(C(=O)c4ccco4)CC3)c(=O)[nH]c12 (stereo unspecified),+,-20,0,9,25,42*
C=CCOC(=O)C(C#N)c1nc2ccccc2nc1N1CCN(Cc2ccc3c(c2)OCO3)CC1 (stereo unspecified),+,3,-9,2,-4,76
CC(=O)C1=C(C)NC(SCC(=O)c2ccc(Cl)c(Cl)c2)=C(C#N)C1c1ccco1 (stereo unspecified),+,3,-12,4,6,42*
Nc1c(C(=O)NCc2ccco2)sc2nc3c(cc12)C(=O)CCC3,+,3,4,12,0,151
